Compound activity deposited in PubChem BioAssay by National Center for Advancing Translational Sciences (NCATS).
DT40 TDP1 CPT – growth inhibition of DT40 Tdp1-/-;hTDP1 cells with camptothecin (screen for TDP1 inhibitors). chicken DT40 Tdp1-/-;hTDP1 cells + 20 nM CPT, ATP luminescence, 48 h. 420,000 compounds, 12% hits. Potency, µM (series often up to 46.2 µM), most hits filed as inhibitors; further: nearly all actives have a fitted effect of over 55% in size
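Cell growth measured by CellTiter-Glo luminescence after a minimum 48 h, 37 C compound exposure with 20 nM CPT in Tdp1-knockout DT40 cells stably expressing hTDP1, seeded 400/well; qHTS titration format.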
ELG1 repair inh – inhibitors of ELG1-dependent DNA repair in HEK293T cells; AID 504467; Potency, µM (series often up to 46.1 µM), actives largely listed as inhibitors; HEK293T ELG1-luciferase reporter, luminescence, 16 h; DNA damage induced by 5-fluorouridine; 330,000 compounds, 2.3% hits; further: nearly all actives have a fitted effect of over 55% in size
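Luminescence from the luciferase reporter, measured 30 min after ONE-Glo reagent at room temperature, was the read-out. Beforehand, 2,000 cells per well were exposed for 16 hr at 37 °C to 5-fluorouridine together with compound or vehicle.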
HT1080 IDH1KD tx – kills HT-1080 cells with IDH1 knockdown; HT-1080 IDH1 knockdown viability, ATP luminescence, 48 h; 360,000 compounds, 2% hits; Potency, µM (highest dose often 46.1 µM), actives largely listed as cytotoxic
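% activity derives from luminescence (CellTiter-Glo), normalised to DMSO and no-cell wells. HT-1080-IDH1KD cells, 750/well, had 48 h compound exposure at 37 °C.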
HT1080-NT tox – kills 2HG-producing HT-1080-NT fibrosarcoma cells. Potency, µM (series often up to 46.1 µM), most hits filed as cytotoxic. HT-1080-NT fibrosarcoma viability, CellTiter-Glo ATP luminescence, 48 h. 360,000 compounds, 1.6% hits;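 further: NT is the 2HG producing partner of a matched IDH1 knockdown line; nearly all actives have a fitted effect of over 55% in size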
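Read-out is CellTiter-Glo luminescence after 10 minutes at room temperature, following 48 hours' compound treatment of HT-1080-NT cells (750 cells/well, RPMI, 5% FBS, 37 degrees C).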
TDP1 cell noCPT – qHTS for Inhibitors of human tyrosyl-DNA phosphodiesterase 1 (TDP1): qHTS in cells in absence of CPT; DT40 Tdp1-/- hTDP1 cells, no CPT, ATP luminescence, 48 h; Potency, µM (series often up to 46.2 µM), actives largely listed as inhibitors; 420,000 compounds, 15% hits; further: nearly all actives have a fitted effect of over 55% in size
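Growth of hTDP1-complemented DT40 Tdp1-knockout cells is measured by ATP luminescence after at least 48 hr compound exposure at 37 °C, with DMSO substituting for the 20 nM CPT used in the parallel screen.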
IL1B secr inh – inflammasome signaling inhibition, IL-1 beta readout | activity change, % at 57.5 µM | 360,000 compounds, 4.7% hits | AID 743279 | THP-1 LPS/ATP IL-1B secretion, AlphaLISA, 16 h; active compounds read low; in the data active means activity change below about -50%; inconclusive means mostly about -30% to -49%
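THP-1 cells pretreated 1 hr with compounds (up to 57.5 uM final), then stimulated with LPS (250 ng/mL final) plus ATP (1.25 mM final); secreted IL-1B measured by AlphaLISA after 16 hr, decreased signal indicating inhibition.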
Numbers stand for hits; – = inactive; ? = inconclusive; · = no result shown; ! = repeats disagree; [ ] = dose if it differs, or a comment. Shown are actives, neighbours in structure and some others; about 19% of the full set was active somewhere. Unless noted, the call rests on the fitted dose curve; in most records, active means well fitted curve in the direction sought with a large enough effect; inconclusive means small, poorly fitted or top-dose-only effect, or another doubt; inactive means no such curve, though single readings can be large; an effect the other way counts as inactive or inconclusive.

SMILES	DT40 TDP1 CPT	ELG1 repair inh	HT1080 IDH1KD tx	HT1080-NT tox	TDP1 cell noCPT	IL1B secr inh
CCCNC(=O)c1cc2c(c(-c3cccc(-c4ccccc4F)c3)n1)[C@H](CCO)N(C(=O)CC1CC1)C2	16µM	·	?	?	16µM	–
COc1cccc(C2=NCCc3cc4c(cc32)OCO4)c1OC	–	–	–	–	?	–
O=C(CN1C(=O)c2cccnc2Oc2ccc(Cl)cc21)Nc1ccccc1F	?	?	–	–	18µM	–
O=C(c1cn(-c2ccccc2)nc1-c1cccnc1)N1CCN(S(=O)(=O)c2ccc(Cl)cc2)CC1	?	·	–	–	?	–
Cc1nc(CC(=O)Nc2ccc(N(C)C)cc2)cs1	–	·	·	·	–	·
CCCCc1nn2c(=O)cc(COC(=O)c3cccs3)nc2s1	–	·	·	·	–	·
Nc1ccc(C(=O)Nc2ccc(Nc3ccncc3)cc2)cc1	?	–	–	–	29µM	–
CCCCNC(=O)c1ccc2nc(CC)c(N(CCC(C)C)CCN(C)C)n2c1	?	·	?	?	?	–
COc1cc(C(=O)OCC(=O)NC2CCCC2)cc(OC)c1OC	–	–	–	–	–	–
Cc1ccnc(S(=O)(=O)Cc2ccc([N+](=O)[O-])cc2)n1	–	–	–	–	?	–
c1ccc(-c2csc(CN3CCCCC3)n2)cc1	–	·	–	–	?	–
COc1ccccc1C1OC(=O)CC1C(=O)OC[C@@H]1CCCN2CCCCC12 (some centres undefined)	–[9.04 µM]	·	·	·	–[9.04 µM]	·
OCCN1CCN(c2nc(-c3ccccc3O)nc3ccccc23)CC1	–	?	?	?	16.4µM	-82.3
CC1CCCCN1S(=O)(=O)c1ccc(N(C(=O)c2cnccn2)C(C(=O)NC2CCCCC2)c2cccs2)cc1 (centres undefined)	?	–	–	–	?	-63.5
Cc1cc2c(cc1S(=O)(=O)Nc1cccc(Cl)c1C)OCCN2C	?	·	·	·	18µM	·
COc1ccc(-c2nc(-c3cccc(C)c3)nc(Cl)c2C#N)cc1	·	–	·	·	·	·
C[C@H]1COC(=O)CCCC/C=C\C[C@H](CC(=O)N(CCO)Cc2ccccc2)C(=O)N1	?	–	–	–	?	–
C/C=C/C=N/Nc1nc(C)cc(=O)[nH]1	–	–	–	–	–	–
COc1ccccc1NC(=O)/C(C#N)=C/C=C/c1ccco1	1.3µM	?	1.4µM	1.8µM	1.2µM	–
Clc1ccc(OCCCCCN2CCOCC2)cc1	?	–	–	–	?	–
Cc1ccc(S(=O)(=O)N(CC2CO2)c2ccccc2[N+](=O)[O-])cc1 (centres undefined)	12µM	?	–	–	?	?
CCCCC(=O)NCCc1c(Cc2ccccc2)[nH]c2ccccc12	?	·	·	·	18µM	·
Cc1ccc(CN2CCC(CNc3ncnc4onc(-c5ccc(F)cc5)c34)CC2)cc1	–	·	·	·	23µM	·
COc1cccc(-c2cc(C(F)(F)F)nc(N3CCN(c4ccccc4)CC3)n2)c1	–	–	–	?	?	–
Cc1ccc(NC(=O)C2CCN(S(=O)(=O)c3ccc4c(c3)CCCN4C(=O)C3CCC3)CC2)cc1	16.4µM	·	·	·	?	·
Cc1ccccc1NC(=O)c1sc2nc(-c3ccncc3)ccc2c1N	–	·	·	·	16µM	·
Cc1cc(C)nc(N/C(=N\S(=O)(=O)Cc2ccccc2)Nc2ccccc2Br)n1	20.6µM	?	?	–	20.6µM	–
CCCCn1nnnc1C(c1ccccc1)N1CCN(C/C=C/c2ccccc2)CC1 (centres undefined)	?	·	?	?	16.4µM	–
Cc1cc(N2C(=O)C(O)=C(C(=O)c3cc4ccccc4o3)C2c2ccc(OC(C)C)cc2)no1 (centres undefined)	?	–	–	–	16µM	–
